# Measurements from PubChem BioAssay.
# A number with no mark means an inactive call. Calls of active or inactive are those of the source.
# Experiment: budding yeast growth modifiers under rapamycin – strain BY4716, OD600, 96 h, primary screen (AID 1091); also: test concentration not given here
# Settings: S. cerevisiae BY4716 + rapamycin, higher = more signal, called active from +8 up or from −8 down
row,Structure (SMILES),z-score
1,O=C(O)C1=CC[C@H]2C(=O)N(c3ccccc3)C(=O)[C@@H]12,1.52
2,C=CC[C@H](OC(=O)Nc1ccc(SC)cc1)c1ccc(O)c(F)c1,-1.19
3,COC(=O)C1(CC(C)C)C=C2C(=C(C)C(=O)C2C)CN1 (stereo unspecified),0.202
4,[N-]=[N+]=NCc1ccccc1C[C@]1(C(=O)N2CCCCC2)COC(c2ccc(OCCCO)cc2)=N1,34.8 (active)
5,C=C[C@H](C)[C@@H](OC(=O)Nc1ccc(SC)cc1)c1ccc(OCCO)cc1,1.92
6,COC(=O)Cn1c(C(=O)N(C)C)cc2c1C[C@H]1CN(C(=O)c3ccccc3)[C@@](Cc3ccccc3)(C(=O)OC)[C@@H]21,-0.207
7,O=C1c2ccccc2[C@](Cc2ccccc2I)(C(=O)NCCN2CCOCC2)[C@H](c2ccc(CO)cc2)N1Cc1ccccc1C(F)(F)F,-0.132
8,Cc1ccc(S[C@]2(C(=O)NCCN3CCOCC3)CC(=O)N(C(C)C)[C@@H]2c2ccc(CO)cc2I)cc1,-0.616
9,C=C(CCCC)C(=O)CC[C@H](OC(=O)c1ccccc1-c1ccccc1C(=O)O)c1cccc(OCCO)c1,-0.678
10,[N-]=[N+]=Nc1ccccc1C[C@@]1(C(=O)NCc2ccccc2)N=C(c2ccc(OCCCO)cc2)O[C@@H]1c1ccccc1,5.57
11,C=CCNC(=O)[C@@H]1[C@H]2C(=O)O[C@H](c3ccccc3)[C@H](c3ccccc3)N2[C@H](c2ccc(OCCO)cc2)[C@@]12C(=O)Nc1ccc(C#CC3=CCCCC3)cc12,3.36
